Pf Dd2 inh = Plasmodium falciparum Dd2 growth inhibition; AID 1347417; 120,000 tested, 4.3% active; P. falciparum Dd2 growth, SYBR Green, 72 h; Potency, µM (highest dose often 28.9 µM), actives largely listed as inhibitors; active means well fitted inhibition curve with a large enough effect; further: nearly all actives have a fitted effect of over 65% in size
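Readout: SYBR Green fluorescence, 485 nm excitation, 535 nm emission, after ~16 h lysis at 37C. Before that, Dd2-infected red cells (2.5% hematocrit) grew 72 h with compound, 29 uM top final concentration.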
A number is an active result; 0 = inactive; [ ] = remark or other dose. Shown is part of a subset that was picked to be rich in hits.

SMILES | Pf Dd2 inh
CC(C)NC(=O)C[C@@H]1O[C@H](CNC(=O)c2ccccc2)[C@@H](O)[C@H]1O | 0
FC(F)(F)c1cccc2c(N3CCC4(CCCN4Cc4ncc[nH]4)CC3)ccnc12 | 10µM
Cn1cc(C(=O)NCCc2ccc(Cl)cc2)c(=O)c2cc(S(=O)(=O)N3CCCCC3)ccc21 | 0
O=C(CCn1ccc(=O)[nH]c1=O)N1CCc2nc(-c3ccccc3)[nH]c2C1 | 0
CC1CCN(c2nc3c(S(=O)(=O)c4ccccc4)nnn3c3ccc(Cl)cc23)CC1 | 1.12µM
C=Cc1ccc(CSc2nc(-c3ccc(C)cc3)nc3c2Cc2c(CO)cnc(C)c2O3)cc1 | 2.82µM
COc1cccc(-c2ccc(NC(=O)C3CCCN3Cc3cnn(C)c3)cc2)c1 (stereo not drawn) | 0
CCCCNC(=O)c1ccc2c(c1)N(C(=O)c1ccc(OC)cc1)CC2 | 0
Cc1ccccc1Nc1c(-c2cccs2)nc2cccc(C)n12 | 0
CCc1ccc2nc(C)cc(C(=O)N3CCN(c4ccccc4)C(=O)C3)c2c1 | 0
COc1ccc(CCc2nc3nccc(-c4ccc(OC)c(OC)c4)n3n2)cc1 | 13µM
O=C(c1cc(F)ccc1F)N1CCC(Cc2nc(-c3ccccc3)no2)CC1 | 0
O=C(CCS(=O)(=O)c1cc2c3c(c1)CCN3C(=O)CC2)NCc1ccc(Cl)cc1 | 0
O=C(NCc1nnc2cc(-c3nc(C4CC4)no3)ccn12)c1ccoc1 | 0
Cc1nnc2ccc(NCc3ccccc3F)nn12 | 0
COc1cc(=O)n2c(c1C(=O)N1CCN(c3ccccc3C)CC1)CCCC2 | 0
COc1ccc(C(=O)N2CCC3(CC2)OCC(C(=O)NC2CC2)N3C(=O)c2ccc(F)cc2)cc1 (stereo not drawn) | 0
CCc1noc(-c2cn(C3CCN(C(=O)c4ccc(OC)cc4C)C3)nn2)n1 (stereo not drawn) | 0
Cc1ccc(Cc2c(C)nc3nc(SCC(=O)NC(C)c4ccccc4)nn3c2C)cc1 (stereo not drawn) | 0
CC(C)Oc1ccc(CNC(=O)CCCN2C(=O)CCn3nc(-c4cccn4C)cc32)cc1 | 0
Cc1nc2c(C)cccc2cc1C(=O)N1CCC2(CCNCC2)CC1 | 0
COCCn1cc(CN(C)Cc2ccccc2)ccc1=O | 0
CCN(C(=O)C(NS(=O)(=O)c1cccc2nsnc12)c1ccccc1)c1ccccc1 (stereo not drawn) | 0
Cc1ccc(NC(=O)Cn2cc(S(=O)(=O)Cc3cccc(Cl)c3)c3ccccc32)cc1C | 0
O=C(Cc1cccc(F)c1)NCCC1CCN(C(=O)Nc2ccccc2F)CC1 | 0
SMILES | Pf Dd2 inh
COc1ccc(Br)c(C(=O)N[C@@H]2C=C(C(=O)NCCC(N)=O)C[C@@H](O)[C@@H]2O)c1 | 0
O=C(NC1CCN(c2cc(-c3ccc(Cl)cc3)[nH]n2)C1)c1ccc(Br)o1 (stereo not drawn) | 12.6µM
O=C(Cn1nc2c(cc1=O)CCCC2)NCc1nc2ccccc2[nH]1 | 0
Cc1ccc(-c2cc3c(=O)n(CCNC(=O)c4ccc(F)cc4)ccn3n2)c(C)c1 | 2.82µM
CC(C)C1c2nccn2CCCN1C(=O)c1ccc(C#N)cc1 (stereo not drawn) | 0
Cc1ccccc1N1Cc2c(NCCOc3ccccc3)ncnc2N(C)CC1=O | 0
COc1ccc(-c2nc(C3CC(=O)N(c4ccc(C)cc4)C3)no2)c(C)c1 (stereo not drawn) | 0
Cc1ccccc1CC(=O)Nc1ccc2ncnc(N3CCCCC3)c2c1 | 0
CCOc1ccccc1NC(=O)N1CCCn2nc(C)cc21 | 0[5.79 µM]
Clc1ccccc1Nc1cnc2ccc(N3CCOCC3)nn12 | 0
CCOC(=O)C1CCCN(S(=O)(=O)c2cc(Br)cc3c2N(C(=O)CC)CC3)C1 (stereo not drawn) | 3.55µM
O=C(Nc1ccccc1Br)c1cc(S(=O)(=O)NC2CCCCC2)ccc1F | 0
COCC1(CNC(=O)c2nc3ccccc3[nH]2)C[C@@H](O)[C@@H](O)C1 (stereo partly drawn) | 0
CN1CCN(C[C@@H]2CN(C(=O)CCc3cn[nH]c3)C[C@@H]2CO)CC1 | 0
CC(=O)Nc1ccc(CN2CCC3(CC2)CC(NC(C)=O)c2ccccc2O3)cc1 (stereo not drawn) | 0
O=C([C@@H]1C[C@H](Oc2ccccc2)CN1C(=O)c1ccn[nH]1)N1CCOCC1 | 0
Cn1cc(S(=O)(=O)c2cccc(Cl)c2)c(=O)c2cc(F)c(N3CCCCC3)cc21 | 0
Cc1ccc(CNC(=O)c2cc(S(=O)(=O)N3CCCCC3)cn2C)cc1 | 0
CC(C)Oc1ccc(C(=O)N2CCC3(CC2)C(=O)N(C)c2ccccc23)cc1 | 8.9µM
Cc1cc(CNC(=O)[C@@H]2CCC[C@@H](NCc3ccc(C(F)(F)F)cc3)CN(C)C(=O)C2)no1 | 0
CC(C)CCNC(=O)N1CCC2(CC1)C(=O)N(C)c1ccccc12 | 0
Cc1cc(C)cc(Nc2cc(C(=O)NCCCN(C)C3CCCCC3)c3ccccc3n2)c1 | 6.3µM
CCCCN(CC)CCCNC(=O)c1cn(CC(C)C)c(=O)c2c1c1ccccc1n2C | 7.1µM
O=C(NCCc1c[nH]c2ccccc12)[C@@H]1C[C@H]2C(=O)NCCCCCCN(C(=O)c3ccco3)[C@H]2C1 | 1.12µM
NCc1ccccc1-c1cc(F)cc(F)c1 | 12.6µM
SMILES | Pf Dd2 inh
CCc1ccc(NC(=O)c2ccc(CN3C(=O)NC4(CCOCC4)C3=O)cc2)cc1 | 0
CCc1cccc2c(C(CC(=O)NCCC(C)C)c3cccc(OC)c3OC)c[nH]c12 (stereo not drawn) | 0
O=C(NC1CC1)C1CCC(=O)N(CCCc2ccccc2)C1 (stereo not drawn) | 0
Cc1ccccc1Nc1c(-c2c[nH]c3ccccc23)nc2ccc(Cl)cn12 | 0
CCc1ccc(S(=O)(=O)c2nnn3c2nc(N2CCC(C)CC2)c2cc(Cl)ccc23)cc1 | 0
Cc1cccc(Cl)c1NC(=O)CN1C(=O)NC(c2ccc(Cl)cc2)C2=C1COC2=O (stereo not drawn) | 0
O=C(Cn1ncc2ccccc2c1=O)N1CCCC(Cc2nc3ccccc3[nH]2)C1 (stereo not drawn) | 0
Clc1ccc(Nc2nc(-c3ccccc3)c3cc(Cl)ccc3n2)cc1 | 0
COc1ccccc1N1CCN(C(=O)CSc2nc(-c3ccc(C(C)C)cc3)no2)CC1 | 0.355µM
COc1ccc(-c2cc3ccc(O)c(CN4CCC(C)CC4)c3oc2=O)cc1OC | 2.51µM
COC1C(=O)N(c2cccc(F)c2)C12CCN(C(=O)c1cnc(C)cn1)CC2 (stereo not drawn) | 0
O=C(c1ccc(F)cc1)N1CCC(C(=O)O)(c2ccccc2)CC1 | 0
Cn1cc(-c2ccc(O)c(F)c2)c2nc(CN3CCOCC3)cn2c1=O | 0
CC(C)C1c2nccn2CCCN1C(=O)c1ccc(Cn2cncn2)o1 (stereo not drawn) | 0
COCC(=O)NC[C@H]1O[C@H](Cc2cc(-c3ccc(OC)cc3)on2)CC[C@@H]1O | 0
Cc1ccc(CNC(=O)CC2Sc3ncccc3N(C)C2=O)cc1 (stereo not drawn) | 0
COCCNC(=O)c1ccc(OC2CCN(C(C)CCSC)CC2)c(Cl)c1 (stereo not drawn) | 11.2µM
O=C(NCc1cccnc1Oc1ccccc1)c1ccncc1 | 0
Cc1oc2ccn(Cc3ccc(F)cc3)c(=O)c2c1C(=O)NC1CCCCCC1 | 0
CCOC(=O)c1ccccc1NC(=O)N(Cc1ccc(C)cc1)Cc1cccn1-c1nnc(N2CCCC2=O)s1 | 0

Compound activity from PubChem.
